# The campaign covered roughly 68,000 compounds. About 25 (0.04%) showed an effect of 50% or more. Only a selection was taken, and strong results are over-represented in it overall.
# Target: T1, Methionyl-tRNA synthetase, putative (Leishmania donovani (strain BPK282A1)) (UniProt E9BF75)
# T1 sequence (whole entry): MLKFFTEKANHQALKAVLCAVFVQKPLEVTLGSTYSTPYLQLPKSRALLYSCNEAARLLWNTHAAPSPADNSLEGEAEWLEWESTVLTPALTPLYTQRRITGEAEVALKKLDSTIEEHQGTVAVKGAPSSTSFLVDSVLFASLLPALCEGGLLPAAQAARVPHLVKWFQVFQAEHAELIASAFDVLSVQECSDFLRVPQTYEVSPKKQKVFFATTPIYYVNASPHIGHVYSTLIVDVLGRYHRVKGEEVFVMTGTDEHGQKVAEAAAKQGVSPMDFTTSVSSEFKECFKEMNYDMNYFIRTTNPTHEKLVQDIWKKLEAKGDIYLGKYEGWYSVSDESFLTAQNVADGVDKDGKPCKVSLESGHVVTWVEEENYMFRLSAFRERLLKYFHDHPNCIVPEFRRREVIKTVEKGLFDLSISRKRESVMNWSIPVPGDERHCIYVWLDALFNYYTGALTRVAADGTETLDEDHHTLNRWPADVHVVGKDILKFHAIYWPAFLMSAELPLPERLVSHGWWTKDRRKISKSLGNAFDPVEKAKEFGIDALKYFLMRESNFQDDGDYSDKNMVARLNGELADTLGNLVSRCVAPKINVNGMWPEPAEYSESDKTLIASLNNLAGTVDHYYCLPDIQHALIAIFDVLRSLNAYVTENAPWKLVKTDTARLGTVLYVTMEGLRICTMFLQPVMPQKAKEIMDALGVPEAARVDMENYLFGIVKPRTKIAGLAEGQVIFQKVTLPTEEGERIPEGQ
# Test: Leishmania donovani Methionine tRNA synthetase (LdMetRS):v6. Primary screen assay
# Format: functional
# Parameters: conc 80 nM, time 150 minutes
row,Compound,inhibition
1,N#Cc1ccccc1CN1C[C@H]2CC[C@@H]1CN(C(=O)c1cccnc1)C2,15.4%
2,Cc1cnc(CN2C[C@H]3C[C@H](Oc4ccccc4)C[C@H]3C2)cn1,0%
3,Cc1cnn(CCNCc2ccccc2F)c1,13%
4,Cn1cc(CN2C[C@@H](N3CCCC3=O)[C@H]3OCCC[C@H]32)cn1,6.57%
5,O=C(N1CCOCC1CO)C1(c2cccs2)CCCC1 (centres undefined),8.7%
6,CCc1[nH]c2c(CNc3cncc(C(=O)N(C)C)n3)cc(F)cc2c1C,28.6%
7,Cc1cccc2nc(C(=O)N3CCCC[C@]4(C)NC(=O)CC[C@H]34)cn12,13.5%
8,O=C(NCc1ccco1)[C@@]12CCO[C@@H]1CCN(Cc1ccccn1)C2,16.3%
9,COC(=O)CCNC(=O)c1cccc(C(=O)N(C)c2ccccc2)c1,31.7%
10,CNC(=O)[C@@]12CCC3(CCNCC3)[C@@H]1CN(S(C)(=O)=O)C2,18.3%
11,CNC(=O)[C@@H]1C[C@H]2CN(C(=O)c3ccco3)C[C@H]2N1C(C)C,14.5%
12,CCc1[nH]c2c(CNc3cncc(C(=O)OC)n3)cc(C)cc2c1C,123%
13,COc1cccc(NC(=O)N2CC[C@@H]3CN(C)S(=O)(=O)[C@@H]3CC2)c1,-1.1%
14,Cc1cccnc1NC(=O)NCc1ccc(N2CCNC(=O)C2)cc1,50.6%
15,CCC(C)NC(=O)c1ccc(-c2ccco2)[nH]c1=O (centres undefined),86.2%
16,O=C1N(Cc2ccccc2)C[C@H]2CN(Cc3ccccc3Cl)CCN12,12.1%
17,CNC(=O)[C@@H]1[C@@H](c2ccccc2)CN2CCN(Cc3ccco3)C[C@H]12,0.822%
18,CS(=O)(=O)NC[C@]12COC[C@H]1CN(Cc1ccc3c(c1)OCO3)C2,15.2%
19,Cc1cnn(CCNCc2c(C)nn(CCO)c2C)c1,105%
20,O=C(O)CC1COCCN1C(=O)C1(c2ccc(Cl)cc2)CCC1 (centres undefined),52.2%

row,Compound,inhibition
1,CCCN1C[C@H]2CC[C@@H]1CN(C(=O)c1ccc(N(C)CCO)cc1)C2,12.9%
2,c1csc(CN2C[C@@H](n3cccn3)[C@H]3OCCC[C@H]32)c1,10.1%
3,Cc1ccnc(NCCNC(=O)CCNC(=O)c2ccccc2F)c1,34.8%
4,O=S(=O)(CCSc1nccn1C1CC1)c1ccccc1,-9.32%
5,O=C(N1CCCC(n2cncn2)C1)C1(c2ccc(Cl)cc2)CCC1 (centres undefined),15.4%
6,Cc1cnccc1CN(C)C(=O)c1ccc(Cn2cnnn2)cc1,2.48%
7,c1ccc(CN2C[C@H]3CC[C@@H]2CN(Cc2nnc(C4CC4)o2)C3)cc1,12.8%
8,Cc1ccc(CN2CC[C@H]3OCC[C@@]3(C(=O)N3CCCO3)C2)o1,6.85%
9,CCS(=O)(=O)CCNC(=O)[C@@]12CNC[C@@H]1CN(C1CCCC1)C2,6.92%
10,CN(C(=O)c1cccc(C(=O)NCC(F)(F)F)c1)c1ccccc1,3.94%
11,O=C([C@@H]1C[C@H]2[C@H](CCN2Cc2nccs2)O1)N1CCOCC1,12.4%
12,O=S(=O)(C1CC1)N1C[C@@H]2CN(Cc3ccoc3)CCO[C@@H]2C1,8.7%
13,CC(C)c1nc(N2CCC(N3CCCCCC3)CC2)c2cnn(C)c2n1,56.4%
14,CNC(=O)N1C[C@H]2C[C@H](C(=O)NCc3cccnc3)[C@@H](C1)O2,9.15%
15,CC(=O)N1CC[C@@]2(C(=O)Nc3ccccc3)CCN(S(C)(=O)=O)CC[C@@H]12,8.93%
16,O=C1[C@H]2CC[C@H](CN(C3CCOCC3)C2)N1Cc1cscn1,8.93%
17,Cc1noc(C)c1CN1CC[C@H]2OCC[C@@H](C(=O)NCC3CC3)[C@H]2C1,14.8%
18,Cc1nc([C@@H]2C[C@@H]3CCN(C(=O)Cc4ccsc4)C[C@H]3O2)no1,8.15%
19,Cc1cnn(CCNCc2c(C)nn(Cc3ccccc3)c2C)c1,9.32%
20,O=C(NCCc1ccccn1)[C@@]12CCO[C@@H]1CCN(c1ncccn1)C2,18.5%

row,Compound,inhibition
1,CN(C)C(=O)[C@@H]1CCO[C@@H]2CCN(CCOCc3ccccc3)C[C@H]21,1.54%
2,Cc1nnc(NC(=O)NCc2ccc(N3CCNC(=O)C3)cc2)s1,9.92%
3,CNc1ccnc(N2C[C@@H]3CC[C@H](C2)N(CCOC)C3=O)n1,-4.82%
4,O=C(CCNC(=O)c1ccccc1F)NCCNc1cccnc1,120%
5,Cc1nc(C)n(CC2CCCN2Cc2nc(C)c3ccccc3n2)n1 (centres undefined),57%
6,Cc1nonc1CC(=O)N1C[C@@H]2CC[C@H](C1)N(Cc1ccccc1)C2=O,6.88%
7,Cc1ncc(CNc2cnccc2CO)s1,11.8%
8,Cc1ccc(CN2CCN(CC3CC3)[C@@H]3CS(=O)(=O)C[C@@H]32)cc1C,15.6%
9,CN(C)C(=O)N1CCN(c2ccc3ccc(C(=O)NC4CC4)cn23)CC1,20.2%
10,Cc1ncc(CN2CCOC(CNc3cccnn3)C2)s1 (centres undefined),13.2%
11,C=C1C(C)(C)[C@H]2CC[C@]1(C(=O)N1CCC(Cn3cc(CO)nn3)CC1)C2,11.7%
12,Cc1oc(C(C)C)cc1C(=O)N1C[C@H]2CC[C@@H]1CN(c1ncccn1)C2,7.9%
13,Cc1cnn(CCNCc2c(C)nn(-c3ccccc3)c2C)c1,121%
14,CN(C)CCN1CC[C@H]2[C@@H]1CCN2Cc1ccc2c(c1)OCO2,5.56%
15,O=C(NCc1ccco1)[C@H]1CC[C@@H]2[C@@H](CCN2c2ncccn2)O1,3.27%
16,CC(C)NC(=O)[C@H]1C[C@@H]2[C@@H](C1)OCCN2Cc1ccsc1,10.1%
17,CC(CN1CCCC1=O)NC(=O)c1ccc(-c2ccco2)[nH]c1=O (centres undefined),16.8%
18,COc1cccc(-c2noc3c2CN(c2ncnc4c2CCC4)CC3)c1,52.3%
19,COCCNc1nc(-n2nc(C)cc2C)nc2sc3c(c12)CCCC3,9.06%
